In PubChem BioAssay (Tox21):
Results filed as inconclusive are left out. Active and inactive are the calls of the source. Calls follow the shape of the dose curve; as a rule, active = well fitted curve in the direction sought with a large enough effect in the repeat runs; inconclusive = weak or mixed curves; inactive = no such curve, though single readings can be large; an effect the other way counts as inactive or inconclusive.

Tests used:
[1] = qHTS RealTime-Glo MT Cell Viability Assay in HepG2 cells - 40 hour (AID 1224870); also: nearly all actives have a fitted effect of over 50% in size
Summary of the method: (§1)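 Real-time viability: cells seeded at 600 per well together with NanoLuc and cell-permeant prosubstrate, compounds added after 5 h incubation. Luminescence tracked at 0, 8, 16, 24, 32 and 40 h of exposure.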

[2] = A CellTox Green Cytotoxicity Assay to monitor cytotoxicity in HEK293 cells - 40 hour (AID 1224871); also: nearly all actives have a fitted effect of over 45% in size
Summary of the method: (§2)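 Read-out: fluorescence of a cell-impermeant cyanine dye staining DNA of dead cells, proportional to cytotoxicity. HEK293, 600 cells/well with reagent, compound (23 nL DMSO) added after 5 h; reads at 0, 8, 16, 24, 32, 40 h.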

[3] = qHTS RealTime-Glo MT Cell Viability Assay in HEK293 cells - 16 hour (AID 1224872); also: top concentration of the series differs between compounds; nearly all actives have a fitted effect of over 50% in size
Summary of the method: (§3)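 Nonlytic real-time viability readout: viable cells convert prosubstrate to NanoLuc substrate, giving luminescence proportional to live cell number. HEK293, 600 cells/well, compound added after 5 h, continuous culture at 37 C.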

[4] = qHTS RealTime-Glo MT Cell Viability Assay in HepG2 cells - 8 hour (AID 1224873); also: nearly all actives have a fitted effect of over 55% in size
Summary of the method: as §1

[5] = qHTS RealTime-Glo MT Cell Viability Assay in HEK293 cells - 40 hour (AID 1224874); conditions: RealTime-Glo luminescence; max response: stronger effect = lower value; also: nearly all actives have a fitted effect of over 50% in size
Summary of the method: (§4)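 Luminescence readout at each listed time point; HEK293, 600 cells/well, RealTime-Glo MT reagent added with cells; compounds pinned (23 nL in DMSO) after 5 h at 37 C; continuous culture at 37 C.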

[6] = A CellTox Green Cytotoxicity Assay to monitor cytotoxicity in HEK293 cells - 24 hour (AID 1224875); also: series mostly up to about 77 µM; nearly all actives have a fitted effect of over 45% in size
Summary of the method: as §2

[7] = A CellTox Green Cytotoxicity Assay to monitor cytotoxicity in HepG2 cells - 16 hour (AID 1224876); also: nearly all actives have a fitted effect of over 45% in size
Summary of the method: (§5)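 HepG2, 600 cells/well premixed w/ CellTox Green; 5 h settle, 37 C/5% CO2; pintool cpd add (DMSO); 37 C, 40 h; fluorescence read at 0, 8, 16, 24, 32, 40 h.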

[8] = qHTS RealTime-Glo MT Cell Viability Assay in HepG2 cells - 32 hour (AID 1224877); also: nearly all actives have a fitted effect of over 55% in size
Summary of the method: (§6)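 Luminescence read-out: viable HepG2 cells reduce a prosubstrate to a NanoLuc substrate, giving a signal proportional to live cell number. Reads taken at 0, 8, 16, 24, 32 and 40 h of compound exposure at 37 C.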

[9] = A CellTox Green Cytotoxicity Assay to monitor cytotoxicity in HepG2 cells - 24 hour (AID 1224878); also: nearly all actives have a fitted effect of over 45% in size
Summary of the method: as §5

[10] = A CellTox Green Cytotoxicity Assay to monitor cytotoxicity in HepG2 cells - 40 hour (AID 1224879); also: nearly all actives have a fitted effect of over 40% in size
Summary of the method: as §5

[11] = qHTS RealTime-Glo MT Cell Viability Assay in HEK293 cells - 0 hour (AID 1224880)
Summary of the method: as §4

[12] = A CellTox Green Cytotoxicity Assay to monitor cytotoxicity in HEK293 cells - 32 hour (AID 1224881); also: nearly all actives have a fitted effect of over 40% in size
Summary of the method: as §2

[13] = A CellTox Green Cytotoxicity Assay to monitor cytotoxicity in HepG2 cells - 0 hour (AID 1224882); also: nearly all actives have a fitted effect of over 35% in size
Summary of the method: as §5

[14] = A CellTox Green Cytotoxicity Assay to monitor cytotoxicity in HepG2 cells - 32 hour (AID 1224883); also: nearly all actives have a fitted effect of over 50% in size
Summary of the method: as §5

[15] = A CellTox Green Cytotoxicity Assay to monitor cytotoxicity in HEK293 cells - 8 hour (AID 1224884); also: nearly all actives have a fitted effect of over 35% in size
Summary of the method: as §2

[16] = qHTS RealTime-Glo MT Cell Viability Assay in HepG2 cells - 16 hour (AID 1224885); also: nearly all actives have a fitted effect of over 50% in size
Summary of the method: as §6

[17] = qHTS RealTime-Glo MT Cell Viability Assay in HEK293 cells - 24 hour (AID 1224886)
Summary of the method: as §3

[18] = A CellTox Green Cytotoxicity Assay to monitor cytotoxicity in HEK293 cells - 16 hour (AID 1224888); also: nearly all actives have a fitted effect of over 35% in size
Summary of the method: as §2

[19] = qHTS RealTime-Glo MT Cell Viability Assay in HepG2 cells - 0 hour (AID 1224889); also: nearly all actives have a fitted effect of over 50% in size
Summary of the method: as §6

[20] = qHTS RealTime-Glo MT Cell Viability Assay in HEK293 cells - 8 hour (AID 1224887)
Summary of the method: as §4
% is scaled to controls: 0 for no effect and ±100 for the full control effect.

CCCC/C=C\CCCCCCCCCC=O
inactive: outcome [1] | Potency [2] | Potency [3] | outcome [4] | max response [5] -10.9% | outcome [6] | outcome [7] | outcome [8] | outcome [9] | Potency [10] | Potency [11] | Potency [12] | outcome [13] | Potency [14] | Potency [15] | outcome [16] | Potency [17] | outcome [18] | Potency [19]

COc1cc(C(=S)N2CCOCC2)cc(OC)c1OC
inactive: outcome [1] | Potency [2] | Potency [3] | outcome [4] | max response [5] 4.79% | outcome [6] | outcome [7] | outcome [8] | outcome [9] | Potency [10] | Potency [11] | Potency [12] | outcome [13] | Potency [14] | Potency [15] | outcome [16] | Potency [17] | outcome [18] | Potency [19]

CC1(CO)CN(c2ccccc2)NC1=O (configuration not stated)
inactive: outcome [1] | Potency [2] | Potency [3] | outcome [4] | max response [5] -10.7% | outcome [6] | outcome [7] | outcome [8] | outcome [9] | Potency [10] | Potency [12] | outcome [13] | Potency [14] | Potency [15] | outcome [16] | Potency [17] | Potency [20] | outcome [18] | Potency [19]

O=C(OCC1(COC(=O)c2cccnc2)CCCC(COC(=O)c2cccnc2)(COC(=O)c2cccnc2)C1O)c1cccnc1
inactive: outcome [1] | Potency [2] | Potency [3] | outcome [4] | max response [5] 1.63% | outcome [6] | outcome [7] | outcome [8] | outcome [9] | Potency [10] | Potency [11] | Potency [12] | outcome [13] | Potency [14] | Potency [15] | outcome [16] | Potency [17] | outcome [18] | Potency [19]

CCN1CCc2nc(N)oc2CC1
inactive: outcome [1] | Potency [2] | Potency [3] | outcome [4] | max response [5] 0.505% | outcome [6] | outcome [7] | outcome [9] | Potency [10] | Potency [11] | Potency [12] | outcome [13] | Potency [14] | Potency [15] | outcome [16] | Potency [17] | Potency [20] | outcome [18] | Potency [19]

C=C(C)C(=O)OCc1ccccc1
inactive: outcome [1] | Potency [2] | Potency [3] | outcome [4] | max response [5] -7.63% | outcome [6] | outcome [7] | outcome [8] | outcome [9] | Potency [10] | Potency [12] | outcome [13] | Potency [14] | Potency [15] | outcome [16] | Potency [17] | outcome [18] | Potency [19]

CCOC(=O)[C@H](CCc1ccccc1)N[C@@H](C)C(=O)N1C(=O)N(C)C[C@H]1C(=O)O
inactive: outcome [1] | Potency [2] | Potency [3] | outcome [4] | max response [5] 1.75% | outcome [6] | outcome [7] | outcome [9] | Potency [10] | Potency [11] | Potency [12] | outcome [13] | Potency [14] | Potency [15] | outcome [16] | Potency [17] | Potency [20] | outcome [18] | Potency [19]

Oc1ccccc1-c1nnco1
inactive: outcome [1] | Potency [2] | Potency [3] | outcome [4] | max response [5] 2.75% | outcome [6] | outcome [7] | outcome [8] | outcome [9] | Potency [10] | Potency [11] | Potency [12] | outcome [13] | Potency [14] | Potency [15] | outcome [16] | Potency [17] | outcome [18] | Potency [19]

C[Si](C)(C)C
inactive: outcome [1] | Potency [2] | Potency [3] | outcome [4] | max response [5] 7.29% | outcome [6] | outcome [7] | outcome [8] | outcome [9] | Potency [10] | Potency [11] | Potency [12] | outcome [13] | Potency [14] | Potency [15] | outcome [16] | Potency [17] | Potency [20] | outcome [18] | Potency [19]

O=C(NCCc1c[nH]c2ccccc12)c1cccnc1
inactive: outcome [1] | Potency [2] | Potency [3] | outcome [4] | max response [5] -11.8% | outcome [6] | outcome [7] | outcome [9] | Potency [10] | Potency [11] | Potency [12] | outcome [13] | Potency [14] | Potency [15] | outcome [16] | Potency [17] | Potency [20] | outcome [18] | Potency [19]

CC1=CCC(C(C)C)=CC1
inactive: outcome [1] | Potency [2] | Potency [3] | outcome [4] | max response [5] -3.87% | outcome [6] | outcome [7] | outcome [8] | outcome [9] | Potency [10] | Potency [12] | outcome [13] | Potency [14] | Potency [15] | outcome [16] | Potency [17] | Potency [20] | outcome [18] | Potency [19]

Cc1ccsc1/C=C/C1=NCCCN1C
inactive: outcome [1] | Potency [2] | Potency [3] | outcome [4] | max response [5] 2.37% | outcome [6] | outcome [7] | outcome [8] | outcome [9] | Potency [10] | Potency [12] | outcome [13] | Potency [14] | Potency [15] | outcome [16] | Potency [17] | Potency [20] | outcome [18] | Potency [19]

NC(CO)C(=O)NNCc1ccc(O)c(O)c1O (configuration not stated)
inactive: outcome [1] | Potency [2] | Potency [3] | outcome [4] | max response [5] 2.85% | outcome [6] | outcome [7] | outcome [8] | outcome [9] | Potency [10] | Potency [11] | Potency [12] | outcome [13] | Potency [14] | Potency [15] | outcome [16] | Potency [17] | outcome [18] | Potency [19]
